Measurements as given in PubChem BioAssay (NCATS).
For part of these data: Results with a measured potency or affinity are listed apart. Active and inactive are the calls of the source. No rule for the calls is given here.

Tests used:
[1] = Ebola virus entry assay, green fluorescence channel
[2] = Ebola virus entry assay, blue channel fluorescence
[3] = Ebola virus entry assay, ratio channel
[4] = Ebola virus entry assay, green channel fluorescence
[5] = Ebola virus entry assay, reporter ratio channel; Channel type: primary
[6] = Ebola virus entry assay, blue channel (ratio component)
For efficacy in this document: 0% is about no effect.

Brc1c(NC2=NCCN2)ccc2nccnc12
inactive: efficacy [1] -28.5% | outcome [2] | outcome [3] | outcome [4] | outcome [5] | outcome [6]

CC(NC(CCc1ccccc1)C(=O)O)C(=O)N1C(=O)N(C)CC1C(=O)O (centres undefined)
inactive: efficacy [1] -14.7% | outcome [2] | outcome [3] | outcome [4] | outcome [5] | outcome [6]

NCC1CCC(C(=O)Oc2ccc(CCC(=O)O)cc2)CC1 (centres undefined)
inactive: efficacy [1] 32.3% | outcome [2] | outcome [3] | outcome [4] | outcome [5] | outcome [6]

C=CCSCC1Nc2cc(Cl)c(S(N)(=O)=O)cc2S(=O)(=O)N1 (centres undefined)
inactive: efficacy [1] -29.5% | outcome [2] | outcome [3] | outcome [4] | outcome [5] | outcome [6]

CCCCCCCCCCCCCCCCCCOCC(O)CO (centres undefined)
inactive: efficacy [1] -25.1% | outcome [2] | outcome [3] | outcome [4] | outcome [5] | outcome [6]

CC1(C)S[C@@H]2[C@H](N=CN3CCCCCC3)C(=O)N2[C@H]1C(=O)O
inactive: efficacy [1] -47.1% | outcome [2] | outcome [3] | outcome [4] | outcome [5] | outcome [6]

O=C1c2ccccc2C(=O)C1c1ccc(Br)cc1
inactive: efficacy [1] -9.92% | outcome [2] | outcome [3] | outcome [4] | outcome [5] | outcome [6]

CCN(CC)CC(=O)OCC(=O)[C@@]1(O)CC[C@H]2[C@@H]3CCC4=CC(=O)CC[C@]4(C)[C@H]3[C@@H](O)C[C@@]21C
inactive: efficacy [1] 17.3% | outcome [2] | outcome [3] | outcome [4] | outcome [5] | outcome [6]

O=c1[nH]c2ccccc2c(=O)n1CCCl
inactive: efficacy [1] -18.7% | outcome [2] | outcome [3] | outcome [4] | outcome [5] | outcome [6]

Cc1ccc(=O)n(-c2ccccc2)c1
inactive: efficacy [1] -13.1% | outcome [2] | outcome [3] | outcome [4] | outcome [5] | outcome [6]

COc1cc(C(=S)N2CCOCC2)ccc1O
inactive: efficacy [1] -16.3% | outcome [2] | outcome [3] | outcome [4] | outcome [5] | outcome [6]

C(=C\c1ccccc1)/CN1CCN(C(c2ccccc2)c2ccccc2)CC1
inactive: efficacy [1] 12.5% | outcome [2] | outcome [3] | outcome [4] | outcome [5] | outcome [6]

CC(=O)OC/C=C(C)/C=C/C=C(C)/C=C/C1=C(C)CCCC1(C)C
inactive: efficacy [1] -18.2% | outcome [2] | outcome [3] | outcome [4] | outcome [5] | outcome [6]

CCOc1cc(N)c(Cl)cc1C(=O)NCC1CN(Cc2ccc(F)cc2)CCO1 (centres undefined)
active: AC50 [5] 39.8 µM
inactive: efficacy [1] 26.3% | outcome [2] | outcome [3] | outcome [4] | outcome [6]

FC(F)(F)C(F)(F)C(F)(F)C(F)(F)C(F)(F)C(F)(F)C(F)(F)C(F)(F)Br
inactive: efficacy [1] -14.2% | outcome [2] | outcome [3] | outcome [4] | outcome [5] | outcome [6]

Cl/C(=C\n1cncn1)c1ccc(Cl)cc1Cl
inactive: efficacy [1] -16.7% | outcome [2] | outcome [3] | outcome [4] | outcome [5] | outcome [6]

CCOC(=O)C(=O)CCc1ccccc1
inactive: efficacy [1] -17.5% | outcome [2] | outcome [3] | outcome [4] | outcome [5] | outcome [6]

CC1(C)CCC(C)(C)c2cc(NC(=O)c3ccc(C(=O)O)cc3)ccc21
inactive: efficacy [1] 21.8% | outcome [2] | outcome [3] | outcome [4] | outcome [5] | outcome [6]

COc1cc(O)c(C(=O)c2ccccc2)cc1S(=O)(=O)O
inactive: efficacy [1] 11.7% | outcome [2] | outcome [3] | outcome [4] | outcome [5] | outcome [6]

OCc1ccccc1O
inactive: efficacy [1] -17.7% | outcome [2] | outcome [3] | outcome [4] | outcome [5] | outcome [6]

CCCCN1CCCC[C@H]1C(=O)Nc1c(C)cccc1C
inactive: efficacy [1] 30% | outcome [2] | outcome [3] | outcome [4] | outcome [6]
active: AC50 [5] 39.8 µM

CCCCCCCC/C=C\CCCCCCCCN
inactive: efficacy [1] 12.8% | outcome [2] | outcome [3] | outcome [4] | outcome [5] | outcome [6]

Oc1ccc(O)cc1
inactive: efficacy [1] 16.5% | outcome [2] | outcome [3] | outcome [4] | outcome [5] | outcome [6]

O=C1N(c2ccccc2)c2ccccc2C1(Cc1ccncc1)Cc1ccncc1
inactive: efficacy [1] 21.1% | outcome [2] | outcome [3] | outcome [4] | outcome [5] | outcome [6]

O=C1OC(c2ccc(O)cc2)(c2ccc(O)cc2)c2ccccc21
inactive: efficacy [1] -10.1% | outcome [2] | outcome [3] | outcome [4] | outcome [5] | outcome [6]

NNC(=O)CP(=O)(c1ccccc1)c1ccccc1
inactive: efficacy [1] 11.5% | outcome [2] | outcome [3] | outcome [4] | outcome [5] | outcome [6]

CCCCN(CCCC)C(C(N)=O)c1ccc(OC)cc1 (centres undefined)
inactive: efficacy [1] 14.3% | outcome [2] | outcome [3] | outcome [4] | outcome [5] | outcome [6]

C[C@]12CCC(=O)C=C1CC[C@@H]1[C@@H]2C(=O)C[C@@]2(C)[C@H]1CC[C@]2(O)C(=O)CO
inactive: efficacy [1] 28.7% | outcome [2] | outcome [3] | outcome [4] | outcome [5] | outcome [6]

O=C(CCN1CCN(CCO)CC1)N1c2ccccc2Sc2ccc(C(F)(F)F)cc21
inactive: efficacy [1] 14.8% | outcome [2] | outcome [3] | outcome [4] | outcome [5] | outcome [6]

CCOC(=O)c1cc(=O)c2c(OCC(COc3cccc4oc(C(=O)OCC)cc(=O)c34)OC(=O)[C@@H](N)CCCCN)cccc2o1
inactive: efficacy [1] -21.2% | outcome [2] | outcome [3] | outcome [4] | outcome [5] | outcome [6]

Cc1c(N)c(=O)n(-c2ccccc2)n1C
inactive: efficacy [1] -25.5% | outcome [2] | outcome [3] | outcome [4] | outcome [5] | outcome [6]

NC(=O)NNc1ccccc1
inactive: efficacy [1] -21.6% | outcome [2] | outcome [3] | outcome [4] | outcome [5] | outcome [6]

CC(=O)Nc1ccn(C2COC(COC(=O)c3ccccc3)O2)c(=O)n1 (centres undefined)
inactive: efficacy [1] -16% | outcome [2] | outcome [3] | outcome [4] | outcome [5] | outcome [6]

O=C(O)/C=C/c1ccc(Cn2ccnc2)cc1
inactive: efficacy [1] -14.9% | outcome [2] | outcome [3] | outcome [4] | outcome [5] | outcome [6]

CNC(=O)Oc1ccc2c(c1)[C@]1(C)CCN(C)[C@@H]1N2C
inactive: efficacy [1] 20.2% | outcome [2] | outcome [3] | outcome [4] | outcome [5] | outcome [6]

Cn1c(=O)c2c(ncn2CC2OCCO2)n(C)c1=O
inactive: efficacy [1] -17.6% | outcome [2] | outcome [3] | outcome [4] | outcome [5] | outcome [6]

Nc1ccn(C2CO[C@H](CO)O2)c(=O)n1 (some centres undefined)
inactive: efficacy [1] -24% | outcome [2] | outcome [3] | outcome [4] | outcome [5] | outcome [6]

OC1C(O)C(O)C(O)C(O)C1O (centres undefined)
inactive: efficacy [1] 12.1% | outcome [2] | outcome [3] | outcome [4] | outcome [5] | outcome [6]

C#CCN(C)Cc1ccccc1
inactive: efficacy [1] -14.7% | outcome [2] | outcome [3] | outcome [4] | outcome [5] | outcome [6]

O=C1NC(=O)[C@@]2(CCOc3ccc(F)cc32)N1
inactive: efficacy [1] -52% | outcome [2] | outcome [3] | outcome [4] | outcome [5] | outcome [6]

Nc1ccn([C@H]2CC[C@@H](CO)O2)c(=O)n1
inactive: efficacy [1] -13.2% | outcome [2] | outcome [3] | outcome [4] | outcome [5] | outcome [6]

CCCc1cc(C(N)=S)ccn1
inactive: efficacy [1] -10.8% | outcome [2] | outcome [3] | outcome [4] | outcome [5] | outcome [6]

O=C(O)c1ccccc1Nc1cc(Cl)ccc1C(=O)O
inactive: efficacy [1] -12.4% | outcome [2] | outcome [3] | outcome [4] | outcome [5] | outcome [6]

CCOC(=O)c1cccc(N)c1
inactive: efficacy [1] 16.6% | outcome [2] | outcome [3] | outcome [4] | outcome [5] | outcome [6]

CCc1cccc2c(CCO)c[nH]c12
inactive: efficacy [1] -22.1% | outcome [2] | outcome [3] | outcome [4] | outcome [5] | outcome [6]

Oc1cc(O)c2c(c1)O[C@H](c1ccc(O)c(O)c1)[C@H](O)C2
inactive: efficacy [1] 34.8% | outcome [2] | outcome [3] | outcome [4] | outcome [5] | outcome [6]

O=C1OC(OC(=O)c2cccnc2Nc2cccc(C(F)(F)F)c2)c2ccccc21 (centres undefined)
inactive: efficacy [1] -25.3% | outcome [2] | outcome [3] | outcome [4] | outcome [5] | outcome [6]

CCCCCC1Nc2cc(C(F)(F)F)c(S(N)(=O)=O)cc2S(=O)(=O)N1 (centres undefined)
inactive: efficacy [1] -15.8% | outcome [2] | outcome [3] | outcome [4] | outcome [5] | outcome [6]

O=C(OCC(COC(=O)c1cccnc1)(COC(=O)c1cccnc1)COC(=O)c1cccnc1)c1cccnc1
inactive: efficacy [1] -29.2% | outcome [2] | outcome [3] | outcome [4] | outcome [5] | outcome [6]

CCOC(=O)C(=O)c1csc(NC=O)n1
inactive: efficacy [1] -15.8% | outcome [2] | outcome [3] | outcome [4] | outcome [5] | outcome [6]

O=C(CCCCCCCCC#CI)Oc1ccccc1
inactive: efficacy [1] -20.5% | outcome [2] | outcome [3] | outcome [4] | outcome [5] | outcome [6]

CCCNC(C)(C)COC(=O)c1ccccc1
inactive: efficacy [1] -21% | outcome [2] | outcome [3] | outcome [4] | outcome [5] | outcome [6]

C/C(=N/NC(=O)c1ccncc1)C(=O)O
inactive: efficacy [1] -27.5% | outcome [2] | outcome [3] | outcome [4] | outcome [5] | outcome [6]

O=Cc1ccc(O)c(O)c1O
inactive: efficacy [1] 43% | outcome [2] | outcome [3] | outcome [4] | outcome [5] | outcome [6]
